Assay outcomes from PubChem.
GDH-TPI counter-1: inhibits GDH-TPI coupling enzymes, artifact for Mtb FBA screen; GDH-TPI coupled enzyme counterscreen, NADH absorbance; inhibition, % at 4.8 µM; 1.2% of 360,000 active; AID 588335; in the data active = inhibition above about 30%
Mtb FBA inh: inhibits M. tuberculosis FBA enzyme; P9WQA3; 2.3% of 360,000 active; inhibition, % at 1 µM; purified M. tuberculosis FBA, fluorescence read-out
BJeLR viability: kills HRASV12-expressing BJeLR cells; AID 1554; inhibition, % (test concentration not listed); 0.17% of 300,000 active; BJeLR (HRASV12) viability, CellTiter-Glo ATP luminescence, 48 h; in the data active = inhibition above about 50%
PrPC TRFRET: inhibitors of human cell surface prion protein PrPC | inhibition, % at 13.8 µM | TR-FRET read-out | 0.43% of 370,000 active; in the data active = inhibition above about 24%
RecA intein inh: Mtb RecA intein splicing inhibition; cell-free RecA intein splicing, fluorescence; inhibition, % (concentration not given with the values); 0.75% of 290,000 active; AID 2221; in the data active = inhibition above about 30%
Target sequence (P9WHJ3 whole entry, looked up): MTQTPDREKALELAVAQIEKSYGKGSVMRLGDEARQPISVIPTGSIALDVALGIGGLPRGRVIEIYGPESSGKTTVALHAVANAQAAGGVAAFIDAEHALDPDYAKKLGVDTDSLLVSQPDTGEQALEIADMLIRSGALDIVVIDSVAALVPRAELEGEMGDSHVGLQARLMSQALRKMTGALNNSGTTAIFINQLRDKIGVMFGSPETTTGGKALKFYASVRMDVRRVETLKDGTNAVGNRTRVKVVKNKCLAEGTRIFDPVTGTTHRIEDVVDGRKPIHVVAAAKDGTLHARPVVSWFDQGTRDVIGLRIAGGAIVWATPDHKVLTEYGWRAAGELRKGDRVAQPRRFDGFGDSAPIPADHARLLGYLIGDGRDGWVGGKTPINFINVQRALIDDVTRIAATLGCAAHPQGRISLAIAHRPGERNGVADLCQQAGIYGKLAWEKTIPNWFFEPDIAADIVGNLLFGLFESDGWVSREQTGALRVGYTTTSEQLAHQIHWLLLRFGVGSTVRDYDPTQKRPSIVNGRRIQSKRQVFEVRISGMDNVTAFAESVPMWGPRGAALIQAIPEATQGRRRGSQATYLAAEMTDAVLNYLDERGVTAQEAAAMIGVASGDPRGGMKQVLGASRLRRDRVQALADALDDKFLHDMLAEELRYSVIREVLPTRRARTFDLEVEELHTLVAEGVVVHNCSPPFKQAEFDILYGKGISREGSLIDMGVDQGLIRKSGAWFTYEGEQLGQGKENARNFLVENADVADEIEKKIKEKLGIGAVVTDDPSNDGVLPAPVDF
Mtb FBA confirm: Mtb FBA inhibition, confirmed. purified M. tuberculosis FBA, fluorescence read-out. shares compounds with Mtb FBA inh. 78% of 5,600 active. AID 651616. inhibition, % at 1 µM
GDH-TPI counter-2: counter-screen for M. tuberculosis FBA inhibitors: GDH-TPI coupled enzyme inhibition. AID 652141. inhibition, % at 1 µM. shares compounds with Mtb FBA inh. 81% of 5,600 active. GDH-TPI coupled enzyme counterscreen, fluorescence; in the data active = inhibition above about 10%
GDH-TPI DR: GDH-TPI dose response counter-screen for Mtb FBA; shares compounds with Mtb FBA inh; GDH-TPI coupled enzyme assay, fluorescence, artifact counterscreen; IC50, µM; 79% of 170 active; call rule not given here
Hits are given with their value. Compounds with a hit are over-represented: about 4.2% of the library has one in this group of screens. Cut-off read from the data, not from the text of the source, unless noted: active = inhibition above about 27%; inactive = the rest.

`COc1ccccc1C1(CCN=Cc2ccc(N(C)C)cc2)CCOC(C)(C)C1` (stereo unspecified) gave GDH-TPI counter-1 inactive, Mtb FBA inh inactive, BJeLR viability inactive, PrPC TRFRET inactive and RecA intein inh inactive.
Cc1ccn2c(C(=O)N/N=C/c3ccc(Cl)cc3)c(C)nc2c1 was read as GDH-TPI counter-1 inactive, Mtb FBA inh inactive, BJeLR viability inactive, PrPC TRFRET inactive and RecA intein inh inactive.
CCC(CC)NC(=O)O[C@H]1CC[C@@]23CCCN2C(=O)CCC[C@H]3[C@H]1C was read as PrPC TRFRET inactive.
Screening CCOC(=O)Nc1nnc(-c2ccc(OC)c(OC)c2)s1 returned GDH-TPI counter-1 inactive, Mtb FBA inh 62.2, BJeLR viability inactive, PrPC TRFRET inactive, RecA intein inh inactive, Mtb FBA confirm 72.4 and GDH-TPI counter-2 58.4.
`COc1ccc(C(=O)NCCNc2nc3ccc(C)cc3cc2C#N)cc1` gave GDH-TPI counter-1 inactive, Mtb FBA inh 47, BJeLR viability inactive, PrPC TRFRET inactive, RecA intein inh inactive, Mtb FBA confirm 55 and GDH-TPI counter-2 42.
`Cc1ccccc1CNC(=O)C1CCCN(c2nnc(C)c3c(C)n(-c4ccccc4)nc23)C1` (stereo unspecified) gave GDH-TPI counter-1 inactive, Mtb FBA inh 28, BJeLR viability inactive, PrPC TRFRET inactive, RecA intein inh inactive, Mtb FBA confirm 111 and GDH-TPI counter-2 105.
Screening O=C(Cc1ccccc1)Nc1cccc(-c2nnc(-c3ccco3)o2)c1 returned GDH-TPI counter-1 inactive, Mtb FBA inh 32.2, BJeLR viability inactive, PrPC TRFRET inactive, RecA intein inh inactive, Mtb FBA confirm 38.4 and GDH-TPI counter-2 35.3.
For CCOCc1cc(C)[nH]c(=O)c1C#N the results were GDH-TPI counter-1 inactive, Mtb FBA inh 67.9, BJeLR viability inactive, PrPC TRFRET inactive, RecA intein inh inactive, Mtb FBA confirm 174.7 and GDH-TPI counter-2 147.8.
CC1CN(c2nc3ccccc3nc2SCC(=O)N2CCN(S(=O)(=O)c3ccccc3)CC2)CC(C)O1 (stereo unspecified) was read as PrPC TRFRET inactive.
Cc1ccc(-c2cc(C(F)(F)F)c(C#N)c(SCCC#N)n2)o1 was read as GDH-TPI counter-1 inactive, Mtb FBA inh 31, BJeLR viability inactive, PrPC TRFRET inactive, RecA intein inh inactive, Mtb FBA confirm 159 and GDH-TPI counter-2 153.
`COc1ccc(Cn2c(C)c(CC(=O)Nc3ccc(Oc4cccnc4)c(C)c3)c3ccccc32)cc1` gave PrPC TRFRET inactive.
`COC(=O)c1ccc(C2C(C#N)=C(C)NC3=C2C(=O)CC(C)(C)C3)cc1` (stereo unspecified) gave GDH-TPI counter-1 inactive, Mtb FBA inh 75, BJeLR viability inactive, PrPC TRFRET inactive, RecA intein inh inactive, Mtb FBA confirm 82 and GDH-TPI counter-2 52.
For O=C(COc1nsnc1N1CCOCC1)Nc1ccc([N+](=O)[O-])cc1 the results were GDH-TPI counter-1 inactive, Mtb FBA inh inactive, BJeLR viability inactive, PrPC TRFRET inactive and RecA intein inh inactive.
CCn1c(=O)c2cc(C(=O)NCCN(C)C)sc2c2ccccc21 was read as GDH-TPI counter-1 inactive, Mtb FBA inh 62, BJeLR viability inactive, PrPC TRFRET inactive, RecA intein inh inactive, Mtb FBA confirm 105 and GDH-TPI counter-2 89.
For Cc1cc(Br)cn2c(Cc3cccc(Cl)c3)c(-c3cccc(Cl)c3)nc12 the results were PrPC TRFRET inactive.
For Cc1c(/C=N/NC(=O)c2ccccc2O)c2ccccn2c1C(=O)c1ccc(F)cc1 the results were GDH-TPI counter-1 inactive, Mtb FBA inh inactive, BJeLR viability inactive, PrPC TRFRET inactive and RecA intein inh inactive.
CCOc1ncnc2c1[nH]c1ccccc12 was read as GDH-TPI counter-1 inactive, Mtb FBA inh 37, BJeLR viability inactive, PrPC TRFRET inactive, RecA intein inh inactive, Mtb FBA confirm 35 and GDH-TPI counter-2 28.
`CCOC(=O)c1oc2cccc(OCC(O)CNC(C)C)c2c1C` (stereo unspecified) gave GDH-TPI counter-1 inactive, Mtb FBA inh 91, BJeLR viability inactive, PrPC TRFRET inactive, RecA intein inh inactive, Mtb FBA confirm inactive, GDH-TPI counter-2 inactive and GDH-TPI DR 1.5.
O=C(c1ccccc1I)N1CCC(Oc2cccnc2)CC1 was read as PrPC TRFRET inactive.
`CC12CCC3C(CCC4(O)CC(O)CCC34C=O)C1(O)CCC2C1=CC(=O)OC1` (stereo unspecified) gave GDH-TPI counter-1 inactive, Mtb FBA inh inactive and PrPC TRFRET inactive.
Screening COC(=O)[C@]12C[C@H](CC(=O)N3CCOCC3)C(=O)N(CCc3ccc(OC)c(OC)c3)C1=C[C@H](C(C)C)O[C@@H]2C1CC1 returned PrPC TRFRET inactive.
`O=C(O)C1CC=CCC1C(=O)Nc1ccccc1` (stereo unspecified) gave GDH-TPI counter-1 inactive, Mtb FBA inh inactive, BJeLR viability inactive, PrPC TRFRET inactive and RecA intein inh inactive.
CN(C(=O)c1ccncc1)c1nnc(-c2ccccn2)s1 was read as GDH-TPI counter-1 inactive, Mtb FBA inh 48, BJeLR viability inactive, PrPC TRFRET inactive, RecA intein inh inactive, Mtb FBA confirm 146 and GDH-TPI counter-2 133.
COc1cccc(-c2nn(C)c3sc(C(=O)NCCCN(C)Cc4ccccc4)cc23)c1 was read as GDH-TPI counter-1 inactive, Mtb FBA inh 43, BJeLR viability inactive, PrPC TRFRET inactive, RecA intein inh inactive, Mtb FBA confirm 112 and GDH-TPI counter-2 103.
`COc1ccc(-c2coc3c(CN4CCCCC4C)c(O)ccc3c2=O)cc1` (stereo unspecified) gave GDH-TPI counter-1 inactive, Mtb FBA inh 78, BJeLR viability inactive, PrPC TRFRET inactive, RecA intein inh inactive, Mtb FBA confirm 70 and GDH-TPI counter-2 46.
`Cc1cc(NC(=O)COc2ccccc2)n(-c2ccccc2)n1` gave GDH-TPI counter-1 inactive, Mtb FBA inh inactive, BJeLR viability inactive, PrPC TRFRET inactive and RecA intein inh inactive.
Cc1cc(C)n(-c2nc(NCC(C)O)c3c4c(sc3n2)COC(C)(C)C4)n1 (stereo unspecified) was read as GDH-TPI counter-1 inactive, Mtb FBA inh 56, BJeLR viability inactive, PrPC TRFRET inactive, RecA intein inh inactive, Mtb FBA confirm 75 and GDH-TPI counter-2 64.
For COc1ccc2c(c1OC)C(=O)OC2Nc1nc(-c2ccc(-c3ccccc3)cc2)cs1 (stereo unspecified) the results were GDH-TPI counter-1 inactive, Mtb FBA inh 34, BJeLR viability inactive, PrPC TRFRET inactive, RecA intein inh inactive, Mtb FBA confirm inactive, GDH-TPI counter-2 inactive and GDH-TPI DR 9.5.
For O=C(Nc1ccon1)c1cnc2sccn2c1=O the results were GDH-TPI counter-1 31, Mtb FBA inh 28, BJeLR viability inactive, PrPC TRFRET inactive, RecA intein inh inactive, Mtb FBA confirm inactive, GDH-TPI counter-2 inactive and GDH-TPI DR inactive.
Screening CSc1ncc(Cl)c(C(=O)Nc2ccc(NC(C)=O)cc2)n1 returned GDH-TPI counter-1 inactive, Mtb FBA inh inactive, BJeLR viability inactive, PrPC TRFRET inactive and RecA intein inh inactive.
